Assay outcomes from PubChem BioAssay.
Exocytosis inh: LAMP-1 surface exposure blockers, TALL-104 cells – cell-based, flow cytometry, MLPCN library, primary screen; TALL-104 LAMP-1 surface exposure; cells stimulated with thapsigargin and PMA; inhibition, % at 10 µM; 0.66% of 360,000 active;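 active means inhibition above about 55%, limit read from the data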
PP5 primary: PP5 phosphatase inhibitors, primary screen, biochemical, fluorescence; Serine/threonine-protein phosphatase 5 (Homo sapiens), P53041; purified PP5c, OMFP substrate fluorescence; inhibition, % at 6.7 µM; 0.18% of 320,000 active; AID 1987, 2009;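 active means inhibition above the campaign's mean inhibition across all tested compounds plus 3 SD, cut at about 9.5% in these data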
Target sequence (P53041 whole entry, looked up): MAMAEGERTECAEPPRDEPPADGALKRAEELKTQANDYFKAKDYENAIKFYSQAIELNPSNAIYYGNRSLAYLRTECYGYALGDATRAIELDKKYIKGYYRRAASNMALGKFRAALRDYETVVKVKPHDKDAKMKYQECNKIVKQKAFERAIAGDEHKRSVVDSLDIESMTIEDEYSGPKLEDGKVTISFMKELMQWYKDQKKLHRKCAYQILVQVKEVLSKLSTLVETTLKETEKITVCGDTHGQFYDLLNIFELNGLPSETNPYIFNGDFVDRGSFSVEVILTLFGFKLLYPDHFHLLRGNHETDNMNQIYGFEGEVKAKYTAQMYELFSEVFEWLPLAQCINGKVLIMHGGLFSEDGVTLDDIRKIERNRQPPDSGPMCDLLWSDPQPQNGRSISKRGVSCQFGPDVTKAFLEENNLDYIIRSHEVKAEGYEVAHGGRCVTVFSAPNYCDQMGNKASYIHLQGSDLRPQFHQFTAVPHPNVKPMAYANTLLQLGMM
IDE inh: human IDE inhibitors in live cells, primary screen, fluorescence polarization, HEK cells, FAbetaB substrate. FAbetaB cleavage. Insulin-degrading enzyme (Homo sapiens), P14735. AID 434962, 2010. inhibition, % at 5.59 µM. 0.41% of 320,000 active;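 active means percent inhibition above the average of all tested compounds plus 3 SD, set per screening campaign, cut at about 16% in these data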;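 further: IDE supplied by intact live HEK cells; FP after avidin binding of uncleaved biotin substrate so inhibition keeps polarization high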
SKKanGAS inh: S. pyogenes SKKanGAS growth inhibitors in kanamycin, primary screen, streptokinase expression inhibitor project, SKKanGAS strain, BacTiter-Glo luminescence; 6 h; inhibition, % at 7.5 µM; 1.3% of 300,000 active;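 active means mean replicate score, as percent of positive control median, at least 50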;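 further: strain carries kanamycin resistance gene driven by streptokinase promoter and grows in 40 µg/ml kanamycin; loss of luminescence reflects streptokinase promoter inhibition or plain growth inhibition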
IDE act: human IDE activators in live cells, primary screen, fluorescence polarization, HEK cells, FAbeta-B substrate. FAbeta-B cleavage; 0% vehicle, 100% cell-free pure enzyme wells. AID 493087, 2011. activation, % at 5.96 µM. 0.073% of 340,000 active;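 active means activation above the mean of all tested compounds plus 3 SD, set per screening campaign, cut at about 17% in these data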
PP1 counter: PP1-alpha phosphatase inhibitors, primary screen, counter-screen for PP5 inhibitor project, biochemical, fluorescence, OMFP substrate, single point | Serine/threonine-protein phosphatase PP1-alpha catalytic subunit (Homo sapiens), P62136 | purified PP1alpha | inhibition, % at 6.7 µM | 0.9% of 320,000 active | AID 2235, 2010;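 active means inhibition above the mean inhibition of all tested compounds plus 3 SD, computed separately for each screening campaign, cut at about 15% in these data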
A number is an active result; . = inactive; ? = inconclusive; / = no result shown. An excerpt weighted towards active compounds, which were near 2.8% of everything screened.

SMILES	Exocytosis inh	PP5 primary	IDE inh	SKKanGAS inh	IDE act	PP1 counter
O=C(NC1CCCCC1)c1cc(C2CC2)nn1-c1ccccc1	.	.	.	/	.	.
O=C(Nc1ccc2c(c1)C(=O)c1ccccc1-2)c1ccccc1	.	/	/	/	.	/
Cc1c(NC=C(C#N)C#N)c(=O)n(-c2ccccc2)n1C	.	.	.	.	.	.
CSc1ccc(Cn2c(C)c(C(=O)NCc3cccs3)sc2=O)cc1	.	/	/	/	/	/
CC(C)c1ccc(OCC(=O)NNC(=S)NC(=O)c2cccs2)c(Br)c1	.	.	.	78	.	.
COc1ccc(S(=O)(=O)NCCC(=O)N2CCCN(C)CC2)cc1	.	.	.	/	.	.
CC(C)NC(=O)NC(=O)CN1c2cccc3cccc(c23)S1(=O)=O	.	.	.	.	.	.
CC(=O)c1cccc(N(CC(=O)NC2CCCCC2)C(=O)Cn2nnc(-c3ccccc3)n2)c1	.	.	.	.	.	.
C[C@H](NC(=O)c1[nH]cnc1C(=O)Nc1ccc(Cl)cc1)c1ccccc1	.	.	.	/	.	.
COc1ccc(C(NC(C)=O)c2cc(Cl)c3cccnc3c2O)cc1OC (centres undefined)	.	.	.	55	.	.
C[C@H]1c2cccc(O)c2C(O)=C2C(=O)[C@]3(O)C(O)=C(C(N)=O)C(=O)[C@@H](N(C)C)C3[C@@H](O)C21 (some centres undefined)	.	.	.	105	.	.
O=C(N/N=C/c1cc([N+](=O)[O-])ccc1O)c1c[nH]c2ccccc12	.	.	.	66	.	.
O=S(=O)(Nc1cccc2ncccc12)c1cccs1	.	.	.	87	.	.
CC12CCC(c3c(C(=O)O)nn(-c4ccc(F)cc4)c31)C2(C)C (centres undefined)	.	.	.	.	.	15.4
CC(C)(C)c1ccc(OCCC(=O)Nc2cccc(S(=O)(=O)N3CCCCC3)c2)cc1	.	.	.	.	.	16
COc1ccc(NC(=O)N(C2CCCCC2)C(C)c2ccco2)c(OC)c1 (centres undefined)	.	.	.	.	.	.
CSc1n[nH]c2nc3c(c(=O)n12)C1(CCCCC1)Cc1ccccc1-3	.	.	.	60	.	.
C[C@H](CO)N1C[C@H](C)[C@@H](CN(C)C(=O)Nc2ccc(C(F)(F)F)cc2)Oc2c(NC(=O)Nc3ccccc3)cccc2C1=O	.	/	.	/	.	/
CC(=O)Nc1ccccc1C(F)(F)F	.	.	.	.	.	.
O=Cc1ccc(-c2nc3ccccc3s2)o1	.	.	.	.	.	.
Cc1ccc(C)c(-c2cc(C(=O)Nc3sc(C)c(C)c3C(N)=O)c3ccccc3n2)c1	.	.	.	70	.	.
COc1ccc(C2=CC(=O)CCC2)cc1	94	.	.	.	.	.
O=C(NC1=NCCS1)c1cc(-c2ccccc2)nn1-c1ccccc1	.	.	.	51	.	.
Cc1ccc(C)c(NC(=O)CN(C)C(=O)c2ccccc2OCc2c(C)noc2C)c1	.	.	.	/	.	.
FC(F)Sc1ccc(NC(=S)NCc2ccccc2)cc1	.	.	.	.	.	.
SMILES	Exocytosis inh	PP5 primary	IDE inh	SKKanGAS inh	IDE act	PP1 counter
Cc1ccc(-c2nc3ccc(Cl)cc3c(=O)n2O)cc1	.	.	.	70	.	.
COc1ccc(C(=O)NC(=S)NNC(=O)c2ccccc2O)cc1	.	.	.	102	.	.
CC(C)(C)C1CCc2nc(NC(=O)Cc3cn4ccsc4n3)sc2C1 (centres undefined)	.	.	.	.	.	15.6
CCCCC(=O)Nc1ccc(C(=O)NNC(=S)NC(=O)c2ccco2)cc1	.	.	.	?	.	.
O=C(CN1C(=O)S/C(=C\c2ccccn2)C1=O)Nc1ccccc1	.	/	/	/	.	/
Cc1ccc(C2CC(c3ccccc3)=NN2C(=S)Nc2ccccc2)o1 (centres undefined)	97	.	.	.	.	.
COc1ccc(-n2nc3c(N4CCC(C(=O)NCc5ccccc5C)CC4)nnc(C)c3c2C)cc1	.	.	.	.	.	.
CCOc1ccc(-c2nnc(NC(=O)c3ccc(OCC(C)C)c(OC)c3)o2)cc1	.	.	.	115	.	.
Cc1ccc(C)c(-c2csc(N)c2C(=O)OC(C)C)c1	.	.	.	53	.	.
CCCCN(CCCC)c1cc(C)nc(-c2ccccc2O)n1	.	.	.	54	.	.
COc1ccc(C(=O)/C=C/c2ccccc2)c(OC)c1	.	.	.	.	.	.
CCOc1ccc(-n2c(SCC(=O)Nc3ccc(CC)cc3)nc3n[nH]c(C)c3c2=N)cc1	.	.	.	.	.	16
O=C(OCc1c(F)cccc1Cl)c1cc([N+](=O)[O-])ccc1N1CCOCC1	.	.	.	.	.	.
CC(=O)[C@]1(O)Cc2c(O)c3c(c(O)c2[C@@H](O[C@H]2C[C@H](N)[C@H](O)[C@H](C)O2)C1)C(=O)c1ccccc1C3=O	/	.	.	104	/	.
CC(=O)Nc1cc(OC(C)=O)c2nonc2c1OC(C)=O	.	.	.	/	.	60
O=C(Nc1cccc(Cl)c1)C1CCCN(C2=NS(=O)(=O)c3ccccc32)C1 (centres undefined)	.	/	/	/	.	/
CCC(C)(C)c1ccc(OCCCC[n+]2ccccc2)c(C(C)(C)CC)c1	.	.	.	/	.	15.2
C=CCn1c(SCc2c(C)noc2C)nc2sc3c(c2c1=O)CCCCC3	.	.	.	54	.	.
S=C1NC2(CCCCC2)NN1c1ccccc1	.	.	.	.	.	.
CN(C)c1ccc(C(=O)Nc2nnc(-c3ccc(Cl)cc3)o2)cc1	.	.	.	91	.	.
C=CC[C@@H](CC(=O)N[C@H](CO)Cc1ccccc1)C(=O)NC[C@H](OC(=O)[C@@H](CC=C)Cc1ccc(F)cc1)c1ccccc1	.	/	.	/	.	/
CCCCNc1c(-c2ccc(SC(C)CC)cc2)nc2ccccn12 (centres undefined)	.	.	.	78	.	.
Cc1cccc(NC(=O)C2SC(=Nc3c(C)cccc3C)C(C(=O)N3CCOCC3)=C2N)c1 (centres undefined)	.	.	.	94	.	.
CCCCNc1c(-c2cccc(SC(C)CC)c2)nc2ccc(Cl)cn12 (centres undefined)	.	/	.	/	.	/
O=C(Nc1nnc(-c2ccncc2)o1)c1ccc2ccccc2c1	.	.	.	78	.	.
CCC(=O)Nc1nc2ccccc2n1Cc1ccc(C)cc1	.	.	.	94	.	.
CC(C)(CC(=O)O)CC(=O)N1CCCN(c2nc3ccc(Cl)cc3s2)CC1	.	.	.	.	.	.
